# Results reported in PMC4336329 (PLoS ONE, 2015).
# The campaign covered roughly 310,000 compounds. About 2,200 (0.71%) showed an effect of 50% or more. The effect is printed as a negative number. Many of the other results were omitted from the sample, so strong results are more common in it than they were.
# Molecular target: human ether-à-go-go-related gene (hERG) potassium channel (human, UniProt Q12809)
# Assay: primary screen, population patch clamp on CHO cells stably expressing hERG; higher = less effect of the substance
# Chain of human ether-à-go-go-related gene (hERG) potassium channel (Q12809 whole entry, looked up): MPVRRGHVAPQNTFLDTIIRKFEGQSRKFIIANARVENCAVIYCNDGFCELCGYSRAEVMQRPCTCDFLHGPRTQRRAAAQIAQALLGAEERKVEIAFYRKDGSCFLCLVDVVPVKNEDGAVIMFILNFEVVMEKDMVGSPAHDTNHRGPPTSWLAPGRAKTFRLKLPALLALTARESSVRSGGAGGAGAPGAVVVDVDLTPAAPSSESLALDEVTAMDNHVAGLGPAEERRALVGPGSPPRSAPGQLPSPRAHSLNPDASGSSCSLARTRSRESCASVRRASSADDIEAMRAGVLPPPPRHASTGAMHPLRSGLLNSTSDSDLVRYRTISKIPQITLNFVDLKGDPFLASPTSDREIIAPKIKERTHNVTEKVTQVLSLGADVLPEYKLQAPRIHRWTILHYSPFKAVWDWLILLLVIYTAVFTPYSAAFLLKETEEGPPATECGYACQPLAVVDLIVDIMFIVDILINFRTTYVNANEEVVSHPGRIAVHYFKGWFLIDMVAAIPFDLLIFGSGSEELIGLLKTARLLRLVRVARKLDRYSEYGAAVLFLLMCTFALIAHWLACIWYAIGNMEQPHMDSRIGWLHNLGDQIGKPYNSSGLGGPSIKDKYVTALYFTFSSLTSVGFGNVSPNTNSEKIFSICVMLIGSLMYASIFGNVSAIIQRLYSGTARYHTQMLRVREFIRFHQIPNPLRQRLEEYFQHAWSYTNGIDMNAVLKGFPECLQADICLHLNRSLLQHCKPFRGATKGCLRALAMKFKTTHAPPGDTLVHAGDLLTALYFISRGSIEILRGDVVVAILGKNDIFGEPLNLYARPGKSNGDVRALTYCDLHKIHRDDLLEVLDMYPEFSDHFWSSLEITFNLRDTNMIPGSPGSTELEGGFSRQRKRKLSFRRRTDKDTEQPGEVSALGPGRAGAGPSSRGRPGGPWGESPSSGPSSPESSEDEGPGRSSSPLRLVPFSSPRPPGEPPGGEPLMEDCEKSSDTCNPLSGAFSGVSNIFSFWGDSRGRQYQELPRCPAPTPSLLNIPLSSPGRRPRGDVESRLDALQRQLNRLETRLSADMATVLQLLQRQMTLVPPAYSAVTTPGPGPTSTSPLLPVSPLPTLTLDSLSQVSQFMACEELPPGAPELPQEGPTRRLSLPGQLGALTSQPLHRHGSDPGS
row,Compound,"hERG current change (%, negative = inhibition) at 1uM [%]"
1,CC(=O)c1cccc(Nc2cc(C)nc3c(C)cccc23)c1.Cl,-16.9
2,CCOC(=O)c1sc2nc(C)nc(NCc3cccnc3)c2c1C,10.8
3,COc1cccc(CN2CCCC(C(=O)c3ccc4c(c3)OCO4)C2)c1OC (stereo not shown),-25.3
4,N=c1c(C(=O)NC2CCCC2)cc2c(=O)n3ccccc3nc2n1C1CCCCC1,-86.9
5,COc1ccc(CN2CCOCCOCCOCC2)cc1,-21.8
6,O=C(Nc1cccc(C(F)(F)F)c1)c1csc(-c2ccncc2)n1,-82.4
7,COc1ccc(Cl)cc1C(=O)Nc1ccccc1N1CCN(C)CC1,-70.4
8,CCOC(=O)C1CCN(C(=O)Nc2ccc3snnc3c2)CC1,3.17
9,Cc1cccc(C(=O)N/N=C/c2ccc(OC3CSC3)cc2)c1,-59.8
10,CN1/C(=C/C=C(C#N)C#N)C(C)(C)c2ccccc21,10.9
11,CCCN=Cc1c(CCC)[nH]n(-c2nc3ccccc3s2)c1=O,-4.61
12,O=C(c1cc(F)ccc1F)C1CCCN(Cc2cccn2-c2ccccn2)C1 (stereo not shown),-83.1
13,COc1cc(OC)cc(C(C)=O)c1,14.7
14,CN1CCN(CCc2nc3cc(NC(=O)COc4ccccc4)ccc3n2C)CC1,-13.2
15,COc1cccc(-c2nnc(-c3ccco3)o2)c1,14.6
16,O=C(NCC(c1cccs1)N1CCOCC1)c1cc(S(=O)(=O)N2CCOCC2)c(Cl)cc1Cl (stereo not shown),6.08
17,Cc1sc2ncnc(NCCN3CCOCC3)c2c1C.O=C(O)C(=O)O,9.44
18,CCC(C)n1c(=N)c(C#N)cc2c(=O)n3cc(C)ccc3nc21 (stereo not shown),-22
19,Cc1ccccc1NC(=O)CCCN1C(=O)C2CC=CCC2C1=O (stereo not shown),14.5
20,Clc1ccc(C2=C3CCCCn4c(-c5ccccc5)c[n+](c43)C2)cc1.[Br-],-83.1
21,O=C(CSc1nnc(-c2ccncc2)o1)Nc1nncs1,15.3
22,COc1cc(OC)cc(C(=O)NNC(=O)c2ccc(S(=O)(=O)N(C)c3ccccc3OC)cc2)c1,13.2

row,Compound,"hERG current change (%, negative = inhibition) at 1uM [%]"
1,CCCn1nnnc1NCc1ccc(N2CCCC2)cc1,-1.22
2,Cc1cc(C)nc(N2CCC(CNC(=O)CCc3ccccc3)CC2)n1,20.4
3,NC(=O)COC(=O)c1ccc(Oc2ccccc2)cc1,4.12
4,c1ccc(CSc2nnc3c(n2)OC(c2ccco2)Nc2ccccc2-3)cc1 (stereo not shown),14.9
5,CCn1cc(C(=O)NCCCN2CC(C)CC(C)C2)c(=O)c2cc(S(=O)(=O)N(C)C)ccc21 (stereo not shown),-17.3
6,CC(=O)N1CCN(c2ccnc3cc(Cl)ccc23)CC1,-23.2
7,OCC1(CCc2ccccc2)CCN(Cc2ccccc2Cl)CC1,-54.6
8,CN(C)CCCOC(=O)c1cc2ccccc2o1.Cl,13
9,CCN(CC(=O)NCc1cccnc1)S(=O)(=O)c1ccc(OC)cc1,0.0713
10,CCn1c(SCC(=O)Nc2nonc2C)nnc1-c1ccoc1C,7.63
11,COCCCn1c(=N)c(C(N)=S)cc2c(=O)n3cccc(C)c3nc21,-70.3
12,C=CCn1c(SCC(=O)OCC)nc2cc(C(=O)NCc3ccco3)ccc2c1=O,-9.92
13,Cc1c(NC(=O)c2ccc(S(=O)(=O)N3CCOCC3)cc2)cccc1[N+](=O)[O-],7.56
14,CC(C)(C)OC(=O)NCCCCCc1nnc(SCC(=O)Nc2cccc(Cl)c2)o1,-1.82
15,O=C(N1CCC(n2nc(-c3ccccc3)oc2=O)CC1)C1(c2ccc(Cl)cc2)CC1,7.63
16,CC(C)Cn1c(SCC(=O)N(C)C2CCS(=O)(=O)C2)nc2cc(Cl)ccc2c1=O (stereo not shown),4.62
17,CC(=O)Nc1ccc(CN2CCCC(C(=O)c3cccc(C(F)(F)F)c3)C2)cc1 (stereo not shown),7.86
18,OCCC1CN(Cc2nc(-c3ccccc3)cs2)CCN1Cc1ccc(F)cc1 (stereo not shown),-47.1
19,CC(C)Oc1ccc(Cc2n[nH]c(=S)n2Cc2ccccc2)cc1Cl,5.04
20,Cc1ccc2[nH]c(=O)c(-c3nc4ccccn4c3NCc3ccco3)cc2c1,-4.3
21,Cc1ccc(CSc2ccc(-c3ccc4c(c3)OCO4)nn2)cc1,12.7
22,CCOC(=O)c1ccc(NC(=O)CNC(=O)c2ccccc2)cc1,7.06

row,Compound,"hERG current change (%, negative = inhibition) at 1uM [%]"
1,Cc1nnsc1C(=O)N1CCN(c2ccc(C#N)cn2)CC1,3.48
2,COc1ccc(-n2c(NCCN(C)C)nc3sc4c(c3c2=O)CCCCC4)cc1,-69.4
3,COc1ccc(Cc2nc3c4c(ncn3n2)Oc2ccc3ccccc3c2C4c2ccc(OC)c(OC)c2)cc1 (stereo not shown),5.71
4,O=c1c2ccccc2nc(CSc2ncnc3nc[nH]c23)n1-c1cccc(C(F)(F)F)c1,-2.15
5,CC(C)C[C@H]1CN=C(Nc2ccccc2)N1CCC(C)c1ccccc1 (stereo partly shown),-8.04
6,CC1CCCCN1C(=O)C(Cc1ccccc1)N1C(=O)C2CCCCC2C1=O (stereo not shown),10.7
7,CN1CCN(CC(=O)Nc2c(C(=O)c3ccccc3)oc3ccccc23)CC1,-83.2
8,COc1ccc(OCC(O)CN2CCN(Cc3ccc4c(c3)OCO4)CC2)cc1.Cl (stereo not shown),-9.87
9,O=C(Cc1ccc(F)cc1)Nc1c(C(=O)N2CCN(c3ncccn3)CC2)oc2ccccc12,-8.61
10,CCOc1ccccc1N(CC(=O)Nc1ccccc1C(=O)NCc1ccco1)S(C)(=O)=O,2.08
11,COc1ccc(CC2(CO)CCN(Cc3cccc4nccnc34)CC2)cc1,-53
12,COc1ccc(NS(=O)(=O)c2cccc(C(=O)N3CCCC(C)C3)c2)cc1 (stereo not shown),3.3
13,COc1cccc(CNn2c(-c3cccc(C)c3)nc3ccccc3c2=O)c1,6.03
14,Clc1cccc(OCCN2CCOCC2)c1.O=C(O)C(=O)O,5.84
15,CCCNC(=O)C1(CC2CC(c3ccccc3)=NO2)CCN(C(=O)CCCCCBr)CC1 (stereo not shown),-5.35
16,CCN(CC)CCNCc1cc(Br)ccc1OCC(=O)NCc1ccccc1.Cl,-54.6
17,CCCCOc1ccc(C2=CSC3=NCCN23)cc1[N+](=O)[O-],-52.1
18,CCOC(=O)C1(CCOc2ccccc2)CCN(C(=O)c2ccc(-n3cccn3)cc2)CC1,-85.6
19,CCOc1ccc(Cc2noc3c2C(=O)CCC3)cc1OCC,23.3
20,O=C(Nc1c(C(=O)N2CCOCC2)oc2ccccc12)c1cccc([N+](=O)[O-])c1,11.4
21,COc1cc(Cl)cc(/C=C/c2ccc3ccccc3n2)c1OC(C)=O,16.6
22,Cc1cccn2c(CN3CCCC(c4ccccc4)C3)c(C(=O)N3CCOCC3)nc12 (stereo not shown),-53.3

row,Compound,"hERG current change (%, negative = inhibition) at 1uM [%]"
1,O=C(c1cccs1)N(CC1CCCO1)c1nc(-c2ccccc2)cs1 (stereo not shown),11.8
2,CC1CC(C)CN(CCOc2ccc(Br)cc2)C1.O=C(O)C(=O)O (stereo not shown),-12.4
3,N/C(Cc1ccc([N+](=O)[O-])cc1)=N\OC(=O)c1ccc2ccccc2c1,4.74
4,O=C(O)CCC(=O)Nc1sc2c(c1C(=O)NCc1ccccc1)CCCC2,0.699
5,OCCC1CN(Cc2cnc(-c3ccccc3)s2)CCN1Cc1ccccc1 (stereo not shown),1.93
6,O=C(Nc1ccc(N2CCN(C(=O)c3cccs3)CC2)cc1)c1ccco1,17.4
7,COc1ccc(CN2CCC(CO)(Cc3ccccc3C(F)(F)F)CC2)c(F)c1,-53
8,COc1ccc(CNC(=O)c2cc(COc3c(F)cccc3F)on2)cc1OC,7.12
9,O=C(Nc1cc(Br)ccc1O)C1CC(c2ccccc2Cl)=NO1 (stereo not shown),18.5
10,C#CCOc1ccc(Br)cc1C(c1c(C)[nH][nH]c1=O)c1c(C)[nH][nH]c1=O,11.6
11,COc1ccccc1C(=O)Nc1ccnn1C1CCN(Cc2cnn(C)c2)CC1,-27
12,Cl.Fc1ccc(C(OCCN2CCN(CCCc3ccccc3)CC2)c2ccc(F)cc2)cc1,-71.3
13,c1cnc2ccc(C(c3nnnn3C3CCCC3)N3CCN4CCCC4C3)cc2c1 (stereo not shown),-19.5
14,CC(OC(=O)C1CCCCC1)C(=O)Nc1ccc(S(N)(=O)=O)cc1 (stereo not shown),9.37
15,COc1cccc(CCc2nnc(N)s2)c1,13.2
16,COc1ccc(C(OCC(O)CNCCc2ccc(S(N)(=O)=O)cc2)c2ccc(OC)cc2)cc1 (stereo not shown),-1.33
17,O=C1CC2(CCN(C(=O)c3ccccc3[N+](=O)[O-])CC2)Oc2ccccc21,-19
18,CC(=O)/C(=C\N(C)C)Sc1ccc(C)cc1,27.2
19,CCN1CCCC1Cn1cnc2c([nH]c3cc(OC)ccc32)c1=O (stereo not shown),-53.5
